Here are results for 60 molecules from PMC4336329 (PLoS ONE, 2015).

Out of some 310,000 compounds screened, about 14,000 (4.5%) showed an effect of 50% or more. Effects have a minus sign here. This is one part of a sample in which strong results are shown more often than they occur.
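Note: peak tail current of the secondary pulse compared with the same well before compound.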

Chain of human ether-à-go-go-related gene (hERG) potassium channel (Q12809 whole entry, looked up): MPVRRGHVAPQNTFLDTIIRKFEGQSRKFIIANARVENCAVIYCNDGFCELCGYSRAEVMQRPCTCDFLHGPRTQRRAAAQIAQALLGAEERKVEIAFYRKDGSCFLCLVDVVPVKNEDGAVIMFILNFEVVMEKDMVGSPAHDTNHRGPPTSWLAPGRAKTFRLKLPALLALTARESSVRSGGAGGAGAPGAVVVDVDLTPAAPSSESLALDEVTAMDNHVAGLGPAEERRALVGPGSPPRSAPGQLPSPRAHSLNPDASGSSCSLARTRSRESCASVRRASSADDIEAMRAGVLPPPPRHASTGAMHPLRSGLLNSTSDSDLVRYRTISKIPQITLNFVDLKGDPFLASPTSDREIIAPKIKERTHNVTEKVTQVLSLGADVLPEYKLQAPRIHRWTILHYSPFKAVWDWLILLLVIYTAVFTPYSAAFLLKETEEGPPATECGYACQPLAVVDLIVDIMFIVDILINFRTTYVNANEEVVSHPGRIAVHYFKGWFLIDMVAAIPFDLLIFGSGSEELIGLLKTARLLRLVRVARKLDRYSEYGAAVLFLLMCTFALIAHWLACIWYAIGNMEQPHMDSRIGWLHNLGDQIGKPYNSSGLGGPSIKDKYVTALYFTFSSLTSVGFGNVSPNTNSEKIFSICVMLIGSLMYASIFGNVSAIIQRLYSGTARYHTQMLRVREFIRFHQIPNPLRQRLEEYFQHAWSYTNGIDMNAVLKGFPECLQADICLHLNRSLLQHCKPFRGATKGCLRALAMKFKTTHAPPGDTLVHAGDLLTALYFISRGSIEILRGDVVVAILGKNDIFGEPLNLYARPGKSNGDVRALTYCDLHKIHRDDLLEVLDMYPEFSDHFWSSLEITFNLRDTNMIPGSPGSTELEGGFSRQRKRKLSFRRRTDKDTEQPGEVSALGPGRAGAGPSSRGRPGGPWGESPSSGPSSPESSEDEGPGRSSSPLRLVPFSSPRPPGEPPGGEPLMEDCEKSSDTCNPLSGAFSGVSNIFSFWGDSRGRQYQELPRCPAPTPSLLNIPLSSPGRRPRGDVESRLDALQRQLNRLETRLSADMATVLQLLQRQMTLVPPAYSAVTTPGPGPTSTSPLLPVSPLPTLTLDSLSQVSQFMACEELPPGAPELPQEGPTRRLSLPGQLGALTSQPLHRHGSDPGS

This experiment addresses human ether-à-go-go-related gene (hERG) potassium channel (human, UniProt Q12809). Kind of experiment: primary screen, population patch clamp on CHO cells stably expressing hERG; higher = less effect of the substance.
Regarding `CCCCc1ccc(S(N)(=O)=O)cc1`, the “hERG current change (%, negative = inhibition) at 10uM” value is listed as 15.7%.

In the case of `COc1ccc(N(CC(=O)N/N=C/c2ccccc2OC)S(=O)(=O)c2ccccc2)cc1`, the “hERG current change (%, negative = inhibition) at 10uM” value stood at 19.9%.

With `CN(Cc1ccccc1)S(=O)(=O)c1ccc(Cl)c(C(=O)O)c1`, the “hERG current change (%, negative = inhibition) at 10uM” value is on record as 9.33%.

On to `NC(=S)NNC(=O)/C(=C/c1ccc(Br)cc1)NC(=O)c1ccccc1`, for which the “hERG current change (%, negative = inhibition) at 10uM” value worked out at 40%.

On to `Cc1ccc(NC(=O)CSc2nnc(-c3ccccn3)n2N)cc1F`, for which the “hERG current change (%, negative = inhibition) at 10uM” value is -48.5%.

Turning to `O=S(=O)(/C=C/c1ccccc1)N1CCN(c2nc(-c3cccnc3)nc3ccccc23)CC1`, the “hERG current change (%, negative = inhibition) at 10uM” value came to -23.6%.

In the case of `CCOc1cc(/C=C2\SC(=N)N(c3nonc3N)C2=O)ccc1OCC(N)=O`, the “hERG current change (%, negative = inhibition) at 10uM” value is on record as 7.01%.

On to `COc1ccc(C(CCNCc2ccc(N(C)C)cc2)c2ccccc2)cc1` (stereo not drawn), for which the “hERG current change (%, negative = inhibition) at 10uM” value is reported as -72.2%.

`Cc1cccc(N2CCN(C(=O)CC(NC(=O)c3ccccc3Cl)c3ccccc3)CC2)c1C` (stereo not drawn): the “hERG current change (%, negative = inhibition) at 10uM” value was -59.9%.

Regarding `COc1ccc(S(=O)(=O)NCc2cccnc2)cc1C`, the “hERG current change (%, negative = inhibition) at 10uM” value is 17.1%.

As to `O=S(=O)(c1cccs1)N1CCc2ccccc2C1`, the “hERG current change (%, negative = inhibition) at 10uM” value was -5.63%.

With `COCCn1c(SCc2cc(=O)n3cc(C)ccc3n2)nc2ccccc2c1=O`, the “hERG current change (%, negative = inhibition) at 10uM” value was 13.7%.

As for `COc1ccc(OC)c(NC(=O)CCCCCn2nnc3ccccc3c2=O)c1`, the “hERG current change (%, negative = inhibition) at 10uM” value is -2.09%.

Take `CCCCn1c(CN2CCN(C(=O)OCC)CC2)nc2c1c(=O)n(C)c(=O)n2C`: the “hERG current change (%, negative = inhibition) at 10uM” value is -18.1%.

Regarding `OCCN1CCN(c2ncnc3c2c(-c2ccccc2)cn3-c2ccc(F)cc2)CC1`, the “hERG current change (%, negative = inhibition) at 10uM” value is given as -74.3%.

Consider `O=c1ccc(-c2nc3ccccc3n2Cc2ccccc2Cl)c[nH]1`, for which the “hERG current change (%, negative = inhibition) at 10uM” value is given as -11.9%.

For the molecule `CCc1ccc2oc(C(=O)N3CCN(c4ccccc4OC)CC3)cc(=O)c2c1`, the “hERG current change (%, negative = inhibition) at 10uM” value was -68.7%.

In the case of `CCc1nc2c(c(=O)c3ccccc3n2C)c(=O)n1C1CCCCCC1`, the “hERG current change (%, negative = inhibition) at 10uM” value is on record as -1.73%.

As for `Cc1c(NC(=O)CSc2nnnn2-c2ccc(O)cc2)c(=O)n(-c2ccccc2)n1C`, the “hERG current change (%, negative = inhibition) at 10uM” value stood at -7.29%.

For the molecule `COc1ccc(CCC(C)N2CCC(Oc3ccc(C(=O)N4CCCC4)cc3)CC2)cc1` (stereo not drawn), the “hERG current change (%, negative = inhibition) at 10uM” value was -65.4%.

With `CCSc1nc2cc(OC)c(OC)cc2c(=O)n1CC`, the “hERG current change (%, negative = inhibition) at 10uM” value is listed as -2.16%.

As to `COc1ccccc1N1CCN(C2CCN(C(=O)c3ccc(F)cc3)CC2)CC1`, the “hERG current change (%, negative = inhibition) at 10uM” value was -61%.

Turning to `O=C(c1cccc([N+](=O)[O-])c1)N1CCN(c2ncccn2)CC1`, the “hERG current change (%, negative = inhibition) at 10uM” value is given as -8.55%.

Regarding `O=C(Nc1cc(C(F)(F)F)cc(C(F)(F)F)c1)c1ccc(Cn2cc(C(F)(F)F)ccc2=O)cc1`, the “hERG current change (%, negative = inhibition) at 10uM” value came out at 22%.

`O=[N+]([O-])c1ccccc1OCCCOc1cccc2cccnc12`: the “hERG current change (%, negative = inhibition) at 10uM” value was -15.3%.

Turning to `CSc1ccc(CNc2ncc(-c3cccc([N+](=O)[O-])c3)n2C)cc1.O=C(O)C(=O)O`, the “hERG current change (%, negative = inhibition) at 10uM” value is on record as -66.4%.

`CC1CCN(CCCNC(=O)c2ccc(CS(=O)(=O)Cc3ccc(Cl)cc3)o2)CC1`: the “hERG current change (%, negative = inhibition) at 10uM” value was -44%.

As for `Cc1c(N=Cc2c(O)n(Cc3ccc(F)cc3)c(=O)[nH]c2=O)c(=O)n(-c2ccccc2)n1C`, the “hERG current change (%, negative = inhibition) at 10uM” value is on record as -26%.

As to `CC(=O)N1CCC2(CC1)CC(=O)c1cc(OCC(=O)N3CCOCC3)ccc1O2`, the “hERG current change (%, negative = inhibition) at 10uM” value came out at -10.6%.

Take `COC(=O)c1nc(N)sc1-c1ccc(OC)cc1`: the “hERG current change (%, negative = inhibition) at 10uM” value is listed as 10.3%.

Consider `CCn1c(COc2ccccc2OC)nnc1SCC#N`, for which the “hERG current change (%, negative = inhibition) at 10uM” value is reported as -3.43%.

`COc1ccc(S(=O)(=O)NNC(=O)Nc2ccc(C)cc2C)c(OC)c1`: the “hERG current change (%, negative = inhibition) at 10uM” value is -1.37%.

As for `COc1cccc(C(=O)Nc2ccccc2F)c1`, the “hERG current change (%, negative = inhibition) at 10uM” value is on record as 8.37%.

For the molecule `COc1ccc(-n2c(SCCNCCO)nc3sc4c(c3c2=O)CCCC4)cc1`, the “hERG current change (%, negative = inhibition) at 10uM” value is -55.7%.

In the case of `COc1cccc(CN2CC(C(=O)N(C)Cc3ccnc4ccccc34)CCC2=O)c1` (stereo not drawn), the “hERG current change (%, negative = inhibition) at 10uM” value is listed as -10.2%.

Consider `CCN(CCCNC(=O)COc1cc(=O)n(CC)c2ccccc12)c1ccccc1`, for which the “hERG current change (%, negative = inhibition) at 10uM” value was -52.5%.

Take `CCn1c(N2CCN(C(=O)Nc3ccc(F)cc3)CC2)nc2ccccc21`: the “hERG current change (%, negative = inhibition) at 10uM” value was -68.2%.

Turning to `CN(CC(=O)Nc1ccccc1Cl)C(=O)c1ccc(COc2ccccc2)cc1`, the “hERG current change (%, negative = inhibition) at 10uM” value was -12.9%.

Regarding `CN(C)S(=O)(=O)c1cccc(NC(=O)c2cccc(S(=O)(=O)N3CCCCC3)c2)c1`, the “hERG current change (%, negative = inhibition) at 10uM” value was determined as -27.9%.

`Cc1ccc(S(=O)(=O)Nc2ccc(N3CCOCC3)cc2)cc1C`: the “hERG current change (%, negative = inhibition) at 10uM” value was determined as 2.95%.

For the molecule `COc1cccc2sc(=NC(=O)CS(=O)(=O)c3ccc(Cl)cc3)n(C)c12`, the “hERG current change (%, negative = inhibition) at 10uM” value was -60.8%.

Take `O=C1C2CCCCN2C(=O)N1CCN1CCN(c2ccc([N+](=O)[O-])cc2)CC1` (stereo not drawn): the “hERG current change (%, negative = inhibition) at 10uM” value is given as -71.5%.

`COCCN1C(=O)CS/C1=C(/C#N)C(=O)NCc1ccco1`: the “hERG current change (%, negative = inhibition) at 10uM” value is reported as -7.92%.

As for `CCOC(=O)N1CCC(=NNc2ccc(S(N)(=O)=O)cc2[N+](=O)[O-])CC1`, the “hERG current change (%, negative = inhibition) at 10uM” value amounted to -11.8%.

On to `CCCCSCCCNC(=S)Nc1ccccc1C`, for which the “hERG current change (%, negative = inhibition) at 10uM” value was 5.08%.

For `COc1ccc(N2CCN(C3CCCN(Cc4ccc(F)cc4Cl)C3)CC2)cc1` (stereo not drawn), the “hERG current change (%, negative = inhibition) at 10uM” value was determined as -35.2%.

For `Cc1ccc2c(Cl)cc(Cl)c(OCc3c(C)noc3C)c2n1`, the “hERG current change (%, negative = inhibition) at 10uM” value was 8.92%.

For `OCC1CCCN(Cc2cn(Cc3ccccc3)nc2-c2cc3ccccc3o2)C1` (stereo not drawn), the “hERG current change (%, negative = inhibition) at 10uM” value is -41.9%.

As for `CCOC(=O)N1CCC(NC(=O)CS(=O)(=O)Cc2nc(-c3cccc(Cl)c3)oc2C)CC1`, the “hERG current change (%, negative = inhibition) at 10uM” value was -18.3%.

As to `CCOc1ccc(S(=O)(=O)NCCC(=O)NC2CCN(Cc3ccccc3)CC2)cc1`, the “hERG current change (%, negative = inhibition) at 10uM” value came out at -21.8%.

On to `C/C(=N\NC(=O)c1ccc(C)cc1C)c1ccc(-n2ccnc2)cc1`, for which the “hERG current change (%, negative = inhibition) at 10uM” value turned out to be -16.6%.

In the case of `Cc1oc(-c2ccc(-c3ccccc3)cc2)nc1CN(CCO)C(C)C`, the “hERG current change (%, negative = inhibition) at 10uM” value is given as -44.1%.

With `CCCC(=O)N1CCN(c2ccc(NC(=O)c3cccs3)cc2)CC1`, the “hERG current change (%, negative = inhibition) at 10uM” value stood at -18.2%.

For `O=C(CCN1CCCCO1)N1CCCC(Nc2ccc(F)cc2)C1` (stereo not drawn), the “hERG current change (%, negative = inhibition) at 10uM” value is on record as 12.7%.

For the molecule `O=C1C2CCCCN2C(=O)N1CCCCN1CCN(c2ccc(F)cc2)CC1` (stereo not drawn), the “hERG current change (%, negative = inhibition) at 10uM” value was -44%.

Regarding `CCOC(=O)N1CCN(CC(=O)Nc2ccc(C)cc2)CC1`, the “hERG current change (%, negative = inhibition) at 10uM” value was -63.2%.

With `CCCCn1nc(C(=O)Nc2ccccc2N2CCCC2)c2ccccc2c1=O`, the “hERG current change (%, negative = inhibition) at 10uM” value is given as -9.4%.

As for `CN(C)S(=O)(=O)c1ccc(N2CCCC2)c(C(=O)NC2CCC(O)CC2)c1` (stereo not drawn), the “hERG current change (%, negative = inhibition) at 10uM” value is listed as 13.2%.

For the molecule `O=C(Nc1ccccc1N1CCOCC1)c1cccc([N+](=O)[O-])c1`, the “hERG current change (%, negative = inhibition) at 10uM” value is recorded as -17.7%.

Take `COc1ccc(CC(=O)NCc2cccs2)cc1OC`: the “hERG current change (%, negative = inhibition) at 10uM” value was 2.71%.
